# Measurements: the supplement of paper PMC12350171
# Where a name gives a salt, the structure may show the parent alone. Values without a mark were called inactive.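 The calls were made as follows: active = normalised median growth AUC below 0.1 of DMSO control; inactive = AUC 0.1 or higher.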
# What was measured:
# Experiment in all cases: growth AUC normalised to DMSO control (median) (fraction of control); higher = less growth inhibition, active = hit call of the paper
# Conditions in all cases: 20 µM
# [1] = test system: P. vulgatus RND KO
# In short: (§1)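 After two overnight anaerobic passages, strains were inoculated at OD578 0.01 into mGAM in 96-well plates containing approved-drug library compounds at 20 μM and 1% DMSO. Growth was followed by reading OD578 hourly for 24 h within an anaerobic incubator. Area under the curve, taken by the trapezoidal rule up to the start of stationary phase, was normalised to same-plate vehicle wells, and the median of three biological replicates is listed.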
# [2] = test system: P. vulgatus WT
# In short: as §1
# [3] = test system: S. enterica typhimurium WT
# In short: as §1
# [4] = test system: S. enterica typhimurium tolC KO
# In short: as §1
# 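Also: active when median AUC fell below 0.1.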
SMILES,growth AUC normalised to DMSO control [1],growth AUC normalised to DMSO control [2],growth AUC normalised to DMSO control [3],growth AUC normalised to DMSO control [4]
CCc1oc2ccccc2c1C(=O)c1ccc(O)cc1 [Benzarone],0.881,0.794,1,0.858
CC[C@H](C)[C@H](NC(=O)[C@H](Cc1ccc(O)cc1)NC(=O)[C@@H](NC(=O)[C@H](CCCN=C(N)N)NC(=O)[C@@H](N)CC(=O)O)C(C)C)C(=O)N[C@@H](Cc1cnc[nH]1)C(=O)N1CCC[C@H]1C(=O)N[C@@H](Cc1ccccc1)C(=O)O [Angiotensin II (Human) Trifluoroacetic acid salt],1.1,1.1,0.997,1.02
CC(C)Cc1ccc(C(C)C(=O)OCc2ccccn2)cc1 (stereo not given) [Ibuprofen Piconol],1,1.05,0.999,0.875
C[C@H]1[C@H](OC(=O)CCC(=O)O)O[C@@H]2O[C@@]3(C)CC[C@H]4[C@H](C)CC[C@@H]1[C@@]24OO3 [Artesunate],1.01,1,1,1.01
O=C1Nc2ccccc2C1(c1ccc(O)cc1)c1ccc(O)cc1 [Oxyphenisatin],1.04,1.04,0.994,0.99
N#Cc1ccc(Oc2ccc3c(c2)COB3O)cc1 [Crisaborole],1,1.02,1.01,1.02
CS(=O)(=O)CCNCc1ccc(-c2ccc3ncnc(Nc4ccc(OCc5cccc(F)c5)c(Cl)c4)c3c2)o1 [Lapatinib],1.03,1.03,1,0.99
COc1ccc(-c2noc(CC(=O)O)c2-c2ccc(OC)cc2)cc1 [Mofezolac],0.999,1.03,1.01,0.998
CC1(C)O[C@@H]2C[C@H]3[C@@H]4CCC5=CC(=O)C=C[C@]5(C)[C@H]4[C@@H](O)C[C@]3(C)[C@]2(C(=O)CO)O1 [Desonide],0.783,0.993,0.996,1
Nc1nc2[nH]cc(CCc3ccc(C(=O)N[C@@H](CCC(=O)O)C(=O)O)cc3)c2c(=O)[nH]1 [Pemetrexed disodium],1.07,1.04,1.01,0.999
C#CCN[C@@H]1CCc2ccccc21 [Rasagiline],0.989,0.96,1,0.982
Cn1c(NCCN(CCO)CCCc2ccc([N+](=O)[O-])cc2)cc(=O)n(C)c1=O [Nifekalant],1.06,1.03,1.02,1
Cc1c(O)cccc1C(=O)N[C@@H](CSc1ccccc1)[C@H](O)CN1C[C@H]2CCCC[C@H]2C[C@H]1C(=O)NC(C)(C)C [Nelfinavir mesylate],0.912,0.954,1,0.962
C=CC[C@@H]1/C=C(\C)C[C@H](C)C[C@H](OC)[C@H]2O[C@@](O)(C(=O)C(=O)N3CCCC[C@H]3C(=O)O[C@H](/C(C)=C/[C@@H]3CC[C@@H](O)[C@H](OC)C3)[C@H](C)[C@@H](O)CC1=O)[C@H](C)C[C@@H]2OC [Tacrolimus Monohydrate],1,1.03,0.998,1.04
CC=CC1=C(C(=O)O)N2C(=O)[C@@H](NC(=O)[C@H](N)c3ccc(O)cc3)[C@H]2SC1 [Cefprozil],1.45,1.42,1.01,0.983
CS(=O)(=O)c1ccc([C@@H](O)[C@@H](CF)NC(=O)C(Cl)Cl)cc1 [Florfenicol],0.0099 (active),0.00788 (active),0.00248 (active),0.00279 (active)
CCOC(=O)CC(=O)N1CCSC1COc1ccccc1OC (stereo not given) [Moguisteine],0.965,0.965,1.01,0.986
COc1ccc(-c2ccc3cc(C(=O)O)ccc3c2)cc1C12CC3CC(CC(C3)C1)C2 [Adapalene],1.03,1,0.988,1.01
C/C(=C\C(=O)OCCCCCCCCC(=O)O)C[C@@H]1OC[C@H](C[C@@H]2O[C@H]2[C@@H](C)[C@H](C)O)[C@@H](O)[C@H]1O [Mupirocin],1,1.04,0.403,0.0105 (active)
CO/N=C1\CN(c2nc3c(cc2F)c(=O)c(C(=O)O)cn3C2CC2)CC1CN (stereo not given) [Gemifloxacin mesylate],0.0152 (active),0.0136 (active),0.0112 (active),0.0027 (active)
CN1CC(=O)N2[C@H](c3ccc4c(c3)OCO4)c3[nH]c4ccccc4c3C[C@@H]2C1=O [Tadalafil],0.919,0.845,0.996,0.981
CCCNC(C)(C)C(=O)Nc1ccccc1C [Quatacaine],1.01,1.03,1,0.975
CC(C)c1nc(N(C)S(C)(=O)=O)nc(-c2ccc(F)cc2)c1/C=C/[C@@H](O)C[C@@H](O)CC(=O)O [Rosuvastatin],1.01,1.03,1.01,1.01

SMILES,growth AUC normalised to DMSO control [1],growth AUC normalised to DMSO control [2],growth AUC normalised to DMSO control [3],growth AUC normalised to DMSO control [4]
CCN[C@@H]1C[C@H](N)[C@@H](O[C@H]2OC(CN)=CC[C@H]2N)[C@H](O)[C@H]1O[C@H]1OC[C@](C)(O)[C@H](NC)[C@H]1O [Netilmicin sulfate],1.02,1.04,0.996,0.932
Cc1cccc(C)c1NC(=O)CC12CCCN1CCC2 [Pilsicainide Hydrochloride],1.05,1.09,1,1
Oc1c(Br)cc(Br)c2cccnc12 [Broxyquinoline],0.294,0.0591 (active),0.986,0.561
CC(C)C[C@H](NC(=O)[C@@H](O)[C@H](N)Cc1ccccc1)C(=O)O [Ubenimex],0.448,0.535,1,0.992
Cc1c(O)c(=O)ccn1C [Deferiprone],0.978,0.993,1,1
CC(=O)Oc1ccccc1C(=O)Nc1ncc([N+](=O)[O-])s1 [Nitazoxanide],0.0128 (active),0.0145 (active),0.922,0.414
CCOC(=O)O[C@]1(C(=O)OCCl)CC[C@H]2[C@@H]3CCC4=CC(=O)C=C[C@]4(C)[C@H]3[C@@H](O)C[C@@]21C [Loteprednol etabonate],0.853,0.862,1.01,0.953
Cc1cc(NS(=O)(=O)c2ccc(N)cc2)nc(C)n1 [Sulfisomidine],1.03,1.03,1,0.995
N[C@@H](CCC(=O)N[C@@H](CS)C(=O)NCC(=O)O)C(=O)O [Glutathione],0.996,1,1,0.956
CCN(CC)CCOCCOC(=O)C(CC)(CC)c1ccccc1 [Oxeladin citrate],1,0.98,0.995,0.973
Cc1onc(-c2ccccc2)c1-c1ccc(S(N)(=O)=O)cc1 [Valdecoxib],0.981,0.993,1,0.983
CCN(CC)C(=O)C1(c2ccccc2)CC1CN (stereo not given) [Milnacipran hydrochloride],1.02,1.01,0.999,1
CC(C)Nc1cccnc1N1CCN(C(=O)c2cc3cc(NS(C)(=O)=O)ccc3[nH]2)CC1 [Delavirdine],1.02,1.07,1.02,0.98
CN1CCN(c2c(F)cc3c(=O)c(C(=O)O)cn4c3c2OCN4C)CC1 [Marbofloxacin],0.0125 (active),0.0111 (active),0.00445 (active),0.00216 (active)
CC1=C(C(=O)O)N2C(=O)[C@@H](NC(=O)[C@H](N)c3ccccc3)[C@H]2SC1 [Cephalexin monohydrate],1.04,1.04,0.999,0.968
C[C@H](CCc1ccccc1)NC[C@H](O)c1ccc(O)c(C(N)=O)c1 [Dilevalol],1.02,1.05,0.996,1.01
CCOC(=O)[C@H](CCc1ccccc1)N[C@@H](C)C(=O)N1[C@H](C(=O)O)C[C@H]2CCCC[C@@H]21 [Trandolapril],0.986,0.992,1.01,0.998
NC(=O)OCC(COC(N)=O)c1ccccc1 [Felbamate],1,1.04,0.999,1
CCOc1ccccc1C(N)=O [Ethenzamide],1.02,1.03,1,1
NC(N)=Nc1nc(CSCCN/C=N/S(=O)(=O)c2ccc(Br)cc2)cs1 [Ebrotidine],0.995,1.01,0.998,0.987
O=C(Cn1cnnn1)N[C@@H]1C(=O)N2C(C(=O)O)=C(CSc3nncs3)CS[C@H]12 [Ceftezole],0.00781 (active),0.00376 (active),0.0119 (active),0.00306 (active)
CN(C)c1cc(NC(=O)CNC(C)(C)C)c(O)c2c1C[C@H]1C[C@H]3[C@H](N(C)C)C(=O)C(C(N)=O)=C(O)[C@@]3(O)C(=O)C1=C2O [Tigecycline],0.987,0.997,0.995,0.997
